C8 TRAIL sens – caspase-8 TRAIL sensitization | NB7+C8 cells + TRAIL, ATPlite viability luminescence | inhibition (viability loss, TRAIL sensitization), % at 10 µM | 1% of 360,000 active | AID 624354;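 active means compounds causing at least 50% loss of cell viability in the single-dose screen, relative to plate controls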
KKLEB cytotox – reduces viability of KKLEB cystic fibrosis airway cells. activity change (cytotoxicity), % at 5 µM. KKLEB CF airway cells viability, ATPlite luminescence, overnight; hits give low values; cells stimulated with P. aeruginosa culture filtrate. 0.36% of 360,000 active;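 active means corrected activity change at or below -50% at 5 µM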
HIF-2a inh – HIF-2a inhibition; 786-0 RCC cells HIF-2a reporter, luciferase luminescence, overnight; inhibition, % at 18.8 µM; 0.72% of 360,000 active; AID 624352;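 active means inhibition of the luminescence signal of 40% or more relative to plate controls, in a single-dose primary screen at 18.75 µM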
CF NFkB inh – inhibitors of cystic fibrosis induced NF-kB; KKLEB NF-kB-GFP reporter, PAF-induced, GFP fluorescence overnight; inhibition, % at 5 µM; 0.86% of 360,000 active;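 active means at least 50% inhibition at 5 µM, scaled per plate between neutral and stimulator controls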;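 further: PAF is a Pseudomonas aeruginosa culture filtrate used as stimulus; plate controls were PAF-stimulated DMSO wells for no effect and unstimulated DMSO wells for full effect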
PPC-1+TRAIL kill – kills PPC-1 cancer cells in the presence of TRAIL. PPC-1 cells + TRAIL, ATPLite viability luminescence. 0.41% of 220,000 active. AID 1443. cell killing (% activity), % at 4 µM or 5 µM;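 active means cell killing above 50% in the first pass at 4 µM, then a duplicate retest at 5 µM averaging 50% or more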;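 further: plate controls were cells with TRAIL plus DMSO for no effect and medium-only wells lacking cells for full effect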
iPSC survival up – hiPSC single-cell survival enhancement | ATPlite luminescence; 100% = ROCK inhibitor wells, 0% = DMSO | survival enhancement, % at 20 µM | 0.044% of 360,000 active | AID 602274; in the data active means survival enhancement above about 18%;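 further: cells exposed to compounds for 16 hours before the ATP read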
Starred values were filed as active, the others as inactive; . = not tested or not shown. Compounds with a hit are over-represented: about 2.2% of the library has one in this group of screens.

SMILES	C8 TRAIL sens	KKLEB cytotox	HIF-2a inh	CF NFkB inh	PPC-1+TRAIL kill	iPSC survival up
CCOc1ccc(N2C(=O)/C(=C/c3ccccc3)N=C2SC)cc1	1.5	-21.8	-144.6	30.3	-5.8	0.3
COc1ccc(/C=C(\C#N)C(=O)OCC(=O)Nc2ccc(-c3nc4ccc(C)cc4s3)cc2)cc1	53.6*	-5.7	-206.2	5.4	40.2	-0.4
OC(c1ccc(Cl)cc1)c1ncc(-c2cccc(C(F)(F)F)c2)[nH]1 (centres undefined)	-10.9	4.6	5.9	9.4	.	24.7*
C=CC(=O)Nc1cccc(N(C)c2ccnc(Nc3ccc(N4CCN(C)CC4)cc3)n2)c1	23.6	-35.5	25.9	61.0*	.	-7.1
c1ccc2cc(N3CCCCC3)ccc2c1	6.6	-5.2	-19.1	-0.5	.	-3.9
O=C(/C=C/c1ccccc1)NCC(=O)N/N=C/c1cccs1	-25.1	20.5	17.6	-48.1	.	-0.1
Cc1ccc2nc(-c3ccc(NC(=O)COC(=O)c4ccco4)cc3)sc2c1	71.1*	-31.3	-60.7	-17.7	55.1*	-2.9
CN1CCN(NC(=O)c2cc(-c3cccc(Cl)c3)nc3ccccc23)CC1	-13.2	-7.0	2.1	-14.4	20.5	0.0
CCSc1cnn(-c2ccccc2)c(=O)c1Cl	-5.6	-2.5	-51.3	0.8	.	36.8*
Oc1cc(Nc2ccccc2)cc2cccnc12	42.0	-19.5	-3.6	77.6*	.	1.5
Cc1ccc(COc2ccc(/C=N/NC(=O)c3ccc(CN4CCOCC4)cc3)cc2)cc1	16.0	-20.9	-50.8	-10.6	3.3	-5.3
CC(/C=C1\SC(=S)N(CCCC(=O)Nc2ccc(C(=O)O)cc2)C1=O)=C\c1ccccc1	1.5	28.7	-77.8	-14.9	23.3	-1.5
CC1CCCC(NC(=O)C2N(CCCN3CCCC3)C(=O)C3C(C(=O)Nc4cccc(Cl)c4)C4C=CC32O4)C1C (centres undefined)	10.4	3.2	14.2	19.4	.	-0.6
CN(CC(=O)Nc1ccccc1C(F)(F)F)C(=O)c1ccc(-c2ccc(Cl)cc2)o1	-4.7	-7.2	-10.1	-4.8	.	0.3
CC1CN(S(=O)(=O)c2ccc(C(=O)Nc3nc(-c4cc5ccccc5o4)cs3)cc2)CC(C)O1 (centres undefined)	42.4	-54.2*	8.9	50.4*	-0.3	-1.9
Cc1c(C=Nc2ccc(S(=O)(=O)CCO)cc2)c(O)[nH]c(=O)c1C#N	-6.9	0.3	8.4	-14.9	.	-0.4
O=C(CCN1CCN(Cc2ccccc2)CC1)NNC(=O)c1ccc(Cl)c(Cl)c1	-17.5	-20.6	2.4	9.5	.	3.6
Cc1ccc(-c2nnc(SCC(=O)NC3CCCC3)n2N)cc1	-4.5	10.0	8.5	-12.5	.	-1.9
O=C(Nc1ccc(Cn2ccnc2)cc1)c1cccc(C(F)(F)F)c1	-1.3	1.2	-52.1	1.0	.	-0.4
CCCCS(=O)(=O)/C=C\C1C2C=CC(C2)C1S(=O)(=O)CCCC (centres undefined)	-10.4	0.4	11.7	-8.8	7.8	0.6
N/C(=N\OC(=O)c1ccc2ccccc2c1)c1ccncc1	3.9	3.8	-256.0	-6.8	6.2	0.5
CC1=C(C)/C(=N\OS(=O)(=O)c2ccc(C)cc2)C=CC1=O	46.1	-36.4	88.0*	71.5*	33.9	-2.3
O=C(O)c1ccc(COc2ccc3ccccc3c2)o1	-6.8	-0.5	-138.8	-19.0	7.9	0.2
NNc1nc(-c2ccccc2)nc2sc3c(c12)CCCC3	64.2*	-25.8	-90.8	-1.7	21.0	-2.5
COc1ccc2[nH]c(C(=O)Nc3cccc(C)n3)cc2c1	54.8*	11.3	-277.8	-7.4	42.6	-0.5
SMILES	C8 TRAIL sens	KKLEB cytotox	HIF-2a inh	CF NFkB inh	PPC-1+TRAIL kill	iPSC survival up
COc1ccc2c(c1OC)C(=O)N(c1cccc(C)c1)C2	65.1*	-8.4	-152.8	-15.8	14.6	-4.4
CCN(CC)c1ccc(NC(=O)Nc2ccc(C(C)=O)cc2)cc1	5.2	6.8	-30.0	-5.0	-4.1	4.6
N#C/C(=N\Nc1cccc([N+](=O)[O-])c1)C(=O)c1ccc(Br)cc1	41.3	-54.8*	-76.4	51.3*	9.7	0.6
CCCCCC[N+](C)(C)CCSSCC[N+](C)(C)CCCCCC	9.9	-9.9	13.8	-15.8	23.3	0.8
CC(=O)Nc1ccc(NC(=O)c2ccccc2-n2cnnn2)cc1	-3.1	6.9	8.4	7.0	.	-0.4
CCCCCCCCSC1=CC(=O)C(OC)=C(OC)C1=O	7.0	-35.5	9.1	63.4*	.	-3.2
C/C(=N/NC(=O)CN(c1ccccc1)S(=O)(=O)c1ccccc1)c1ccccc1O	35.2	-7.7	24.6	-7.6	.	0.1
Cc1ccc2[nH]c(O)c(N=NC(N)=S)c2c1	-0.4	-0.6	-50.5	-19.8	6.1	0.9
Cc1ccc(NC(=S)NNC(=S)Nc2ccc(C)cc2C)cc1	-41.9	1.7	-60.0	56.8*	10.3	1.7
O=C(/C=C/Nc1ccc(F)c(Cl)c1)c1ccccc1	25.6	0.2	-291.2	-11.3	.	-0.3
CCc1nnc(NC(=O)CSc2ccc(-c3ccc(-n4cccn4)cc3)nn2)s1	77.3*	-17.5	-179.3	11.1	.	0.4
O=C(/C=C/c1ccccc1Cl)Nc1cccc(O)c1	72.0*	7.1	-190.0	-49.6	45.2	-4.2
O=S(=O)(c1ccccc1)c1ncc(C(F)(F)F)cc1O	6.7	8.2	14.3	14.9	13.1	4.4
CCOC(=O)CSC1=NC(=O)/C(=C/c2ccc(OC)cc2)S1	0.2	-29.0	74.1*	34.3	18.7	-2.6
O=C(NNc1c(Cl)cccc1Cl)c1cccs1	1.8	-15.8	12.4	-14.2	16.4	0.5
CCOC(=O)/C=c1\s/c(=C\c2ccccc2C)c(=O)n1CC(=O)NCc1ccc2c(c1)OCO2	9.1	-58.4*	-6.6	37.5	2.5	-1.2
O=C(Nc1nccs1)c1cc(S(=O)(=O)N2CCOCC2)ccc1Cl	4.1	7.4	13.3	-5.0	60.2*	2.2
O=C(NNc1ccccc1[N+](=O)[O-])Nc1ccc(Cl)c(Cl)c1	12.8	18.8	0.5	21.5	31.7	-1.2
CCOC(=O)c1c2c(n(-c3ccc(OC)cc3)c1C)C(=O)C(=O)c1ccccc1-2	95.5*	-90.8*	82.5*	82.2*	.	-1.7
NC(=O)CC(NC(=O)c1cccc(Br)c1)c1ccc(N2CCN(c3ccccn3)CC2)c([N+](=O)[O-])c1 (centres undefined)	-7.1	-13.5	81.4*	-19.4	.	1.2
Fc1cccc(CSc2nc3ccncc3[nH]2)c1	57.5*	-8.2	-152.8	-19.1	40.7	-4.7
Cc1ccc(C)c(S(=O)(=O)Nc2cc(SCC(=O)O)c(O)c3ccccc23)c1	43.4	-53.5*	65.5*	81.2*	11.9	-3.6
CCOC(=O)NC(=O)CSc1nc(C)cc(C)c1C#N	72.1*	-5.9	-64.6	-3.8	36.7	-4.2

Screening results deposited in PubChem by Sanford-Burnham Center for Chemical Genomics.
